Compounds without any hit were thinned out: in the full panel of roughly 83,000, 20% have a hit.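 Each cell line was grown in a 96-well plate and treated with one concentration of compound for 48 hours. Values below 10 were considered active.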 Unmarked numbers belong to inactive results. Calls of active or inactive are those of the source.
Columns and labels:
Assay in all cases: NCI-60 one-dose screen, 48 h (100 = growth as untreated, 0 = no growth, -100 = all killed)
Conditions in all cases: 10 µM unless noted
NCI-H23 lung = tested on: NCI-H23 lung
NCI-H226 lung = tested on: NCI-H226 lung
NCI-H322M lung = tested on: NCI-H322M lung
HOP-62 NSCLC = tested on: HOP-62 NSCLC
NCI-H460 lung = tested on: NCI-H460 lung
HOP-92 NSCLC = tested on: HOP-92 NSCLC
NCI-H522 lung = tested on: NCI-H522 lung
A549/ATCC NSCLC = tested on: A549/ATCC NSCLC
786-0 renal = tested on: 786-0 renal
COLO 205 colon = tested on: COLO 205 colon

SMILES	growth (NCI-H23 lung)	growth (NCI-H226 lung)	growth (NCI-H322M lung)	growth (HOP-62 NSCLC)	growth (NCI-H460 lung)	growth (HOP-92 NSCLC)	growth (NCI-H522 lung)	growth (A549/ATCC NSCLC)	growth (786-0 renal)	growth (COLO 205 colon)
CC(C)=CCc1cc2c(cc1O)C1=C(C(=O)C3=C(C1=O)S(=O)(=O)CCN3)C(C=C(C)C)O2 (centres undefined)	-35.9% (active)	-54.1% (active)	-76.2% (active)	-52.7% (active)	-50.4% (active)	-11.7% (active)	-50.8% (active)	-42.4% (active)	-12.3% (active)	
Nc1c2c(c(O)c3c1=C(CO)C=N3)=NCCS2=O (centres undefined)	-33.4% (active)	-52.2% (active)	-95.1% (active)	-52.7% (active)	-61.7% (active)	-54.3% (active)	-46.9% (active)	-42.4% (active)	36.1%	
O=C(c1ccc(/C=C/c2n[nH]c3ccccc23)cc1)N1CCNCC1	24.8%	3.94% (active)	33.5%	16.5%	10.7%	-3.02% (active)	36.2%	22.4%	37.7%	
N#Cc1c(-c2ccc(Cl)cc2)csc1NC(=O)Nc1cccc(C(F)(F)F)c1	-8.85% (active)	17.6%	31.5%	18.4%	5.61% (active)	-4.85% (active)	-9.41% (active)	11.4%	22.9%	
Cn1cc(-c2cnn3c(N)c(Br)c([C@@H]4CCCNC4)nc23)cn1	39.6%	60%	48.2%	28.8%	35%	54.6%	28.4%	41.5%	37%	
COc1cc2c(Oc3ccc4[nH]c(C)cc4c3F)ncnc2cc1OCCCN1CCCC1	84%	57.3%	93%	79.8%	96.7%	95.9%	88.3%	84.5%	84.6%	
CC(C)(C)OC(=O)N1CCC(O)[C@@H](O[Si](c2ccccc2)(c2ccccc2)C(C)(C)C)[C@H]1/C=C/c1ccccc1 (some centres undefined)	34.4%	47.9%	83.5%	67.4%	36.1%	36%	30.1%	41.9%	52.2%	
CCCCCCCC(=O)SCC/C=C/[C@@H]1CC(=O)NCc2cc(ccn2)C2=N[C@@](C)(CS2)C(=O)N[C@@H](C(C)C)C(=O)O1	2.97% (active)	-8.32% (active)	-16.8% (active)	-19% (active)	5.33% (active)	-6.63% (active)	-13% (active)	-6.82% (active)	12%	
CCOc1cccc(/C=N/NC(=O)c2ccccc2Nc2ccnc(C(F)(F)F)c2)c1O	21.6%	-15.2% (active)	22.2%	-7.4% (active)	-8.7% (active)	25.2%	16.6%	15%	3.64% (active)	9.3% (active)
O=C1C=CC2(NN=C(c3ccccc3)N2c2ccccc2)c2cccc(O)c21 (centres undefined)	9.65% (active)	51.9%	83.9%	21.5%	34.1%	117%	28.7%	14.8%	102%	
Cc1cn(-c2cc(NC(=O)c3ccc(C)c(Nc4nccc(-c5cccnc5)n4)c3)cc(C(F)(F)F)c2)cn1	49.2%	67.1%	69.3%	47.5%	63.7%	70.7%	41.5%	45.5%	71.4%	
CNC(=O)c1nn(C)c2c1C(C)(C)Cc1cnc(Nc3ccc(N4CCN(C)CC4)cc3)nc1-2	2.37% (active)	12.3%	15.1%	-9.46% (active)	7.46% (active)	3.76% (active)	-29.4% (active)	-0.797% (active)	12.3%	
COc1cc2cc(NCc3ccc(Cl)cc3)nc(C)c2cc1OC	23.7%	35.5%	44.6%	56.5%	22.6%	36.3%	45.7%	39.8%	28.2%	26.5%
COc1cc(N2CCC(N3CCN(C)CC3)CC2)ccc1Nc1ncnc(Nc2ccccc2S(=O)(=O)C(C)C)n1	102%	109%	109%	86.7%	102%	105%	80.5%	104%	99.7%	99%
c1cc(OCCN2CCCCC2)cc(-c2n[nH]c3ccc(-c4ncn[nH]4)cc23)c1	43.8%	61.6%	37.6%	60.6%	66%	44.8%	36.8%	63.8%	79.9%	6.03% (active)

— PubChem BioAssay (NCI)
